Inconclusive results are not listed. The source made the active and inactive calls. The call rests on the fitted dose curve; in most records, active means well fitted curve in the direction sought with a large enough effect; inconclusive means small, poorly fitted or top-dose-only effect, or another doubt; inactive means no such curve, though single readings can be large; an effect the other way counts as inactive or inconclusive.
Legend:
[1] = target: ATP-dependent 6-phosphofructokinase (Trypanosoma brucei brucei) (UniProt O15648); experiment: qHTS Assay to Find Inhibitors of T. brucei phosphofructokinase: hit validation (AID 492961);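 further: luminescence reports ADP formed as PFK phosphorylates fructose-6-phosphate with ATP; on the % scale 0 is the no-effect control and ±100 the full control effect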
Outline: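 Compounds titrated; %activity normalized to 0x and 1x enzyme controls, curve-fitted. Readout: ADP-Glo luminescence after 45 min room-temperature reaction of 1.25 nM PFK, 0.1 mM ATP, 0.5 mM F6P, pH 8.0.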

[2] = qHTS profiling for inhibitors of Plasmodium falciparum proliferation (AID 504749); further: potency means the concentration at half of the fitted maximal effect;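 on activity, negative = inhibition: 0% = DMSO vehicle and full inhibition = artemisinin control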; on all read-outs here: nearly all actives have a fitted effect of over 60% in size; details: P. falciparum in erythrocytes, SYBR Green DNA, 72 h; for activity, negative = inhibition: at 28.7 µM (top of the series)
Outline: (§1)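 Each compound contacts P. falciparum-infected red blood cells for 72 h at 37 C; lysis buffer (Tris, EDTA, saponin, Triton X, SYBR Green I) is added and fluorescence measured next morning; values normalized to controls.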

AA1029 = experiment: as above; details: P. falciparum in erythrocytes, SYBR Green DNA, 72 h; series mostly up to 28.7 µM
Outline: as §1

AS120 = experiment: as above; details: P. falciparum in erythrocytes, SYBR Green DNA, 72 h; series mostly up to 28.7 µM
Outline: as §1

ATS189 = experiment: as above; details: P. falciparum in erythrocytes, SYBR Green DNA, 72 h; series mostly up to 28.7 µM
Outline: as §1

CP185 = experiment: as above; details: P. falciparum in erythrocytes, SYBR Green DNA, 72 h; series mostly up to 28.7 µM
Outline: as §1

CP211 = experiment: as above; details: P. falciparum in erythrocytes, SYBR Green DNA, 72 h; series mostly up to 28.7 µM
Outline: as §1

CP217 = experiment: as above; details: P. falciparum in erythrocytes, SYBR Green DNA, 72 h; series mostly up to 28.7 µM
Outline: as §1

CP238 = experiment: as above; details: P. falciparum in erythrocytes, SYBR Green DNA, 72 h; series mostly up to 28.7 µM
Outline: as §1

CP252 = experiment: as above; details: P. falciparum in erythrocytes, SYBR Green DNA, 72 h; series mostly up to 28.7 µM
Outline: as §1

CP262 = experiment: as above; details: P. falciparum in erythrocytes, SYBR Green DNA, 72 h; series mostly up to 28.7 µM
Outline: as §1

CP265 = experiment: as above; details: P. falciparum in erythrocytes, SYBR Green DNA, 72 h; series mostly up to 28.7 µM
Outline: as §1

CP269 = experiment: as above; details: P. falciparum in erythrocytes, SYBR Green DNA, 72 h; series mostly up to 28.7 µM
Outline: as §1

CP286 = experiment: as above; details: P. falciparum in erythrocytes, SYBR Green DNA, 72 h; series mostly up to 28.7 µM
Outline: as §1

CP329 = experiment: as above; details: P. falciparum in erythrocytes, SYBR Green DNA, 72 h; series mostly up to 28.7 µM
Outline: as §1

DFO2036 = experiment: as above; details: P. falciparum in erythrocytes, SYBR Green DNA, 72 h; series mostly up to 28.7 µM
Outline: as §1

ECU = experiment: as above; details: P. falciparum in erythrocytes, SYBR Green DNA, 72 h; series mostly up to 28.7 µM
Outline: as §1

FAB9 = experiment: as above; details: P. falciparum in erythrocytes, SYBR Green DNA, 72 h; series mostly up to 28.7 µM
Outline: as §1

N140 = experiment: as above; details: P. falciparum in erythrocytes, SYBR Green DNA, 72 h; series mostly up to 28.7 µM
Outline: as §1

TAB109 = experiment: as above; details: P. falciparum in erythrocytes, SYBR Green DNA, 72 h; series mostly up to 28.7 µM
Outline: as §1

Sequence of ATP-dependent 6-phosphofructokinase (Trypanosoma brucei brucei) (O15648 whole entry, looked up): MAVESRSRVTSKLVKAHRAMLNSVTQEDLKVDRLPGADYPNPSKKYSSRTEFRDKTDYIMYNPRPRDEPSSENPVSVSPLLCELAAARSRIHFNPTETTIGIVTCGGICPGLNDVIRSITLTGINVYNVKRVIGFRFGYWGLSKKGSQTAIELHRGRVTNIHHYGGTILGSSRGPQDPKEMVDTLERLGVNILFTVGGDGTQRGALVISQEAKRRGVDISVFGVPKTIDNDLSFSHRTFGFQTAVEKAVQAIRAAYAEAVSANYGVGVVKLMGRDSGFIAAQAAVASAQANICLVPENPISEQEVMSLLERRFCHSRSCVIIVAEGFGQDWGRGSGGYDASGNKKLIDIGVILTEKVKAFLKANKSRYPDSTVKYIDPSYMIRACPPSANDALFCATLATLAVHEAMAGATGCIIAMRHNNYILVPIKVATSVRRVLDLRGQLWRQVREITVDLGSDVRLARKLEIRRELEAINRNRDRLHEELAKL

NCCCCC(N)C(=O)O (configuration not stated)
inactive: Potency [1] | activity, negative = inhibition ([2]; parasite line A) -7.93% | activity, negative = inhibition ([2]; parasite line B) 13.6% | Potency (AA1029) | Potency (AS120) | Potency (ATS189) | Potency (CP185) | Potency (CP211) | Potency (CP217) | Potency (CP238) | Potency (CP252) | Potency (CP262) | Potency (CP265) | Potency (CP269) | Potency (CP286) | Potency (CP329) | Potency (DFO2036) | Potency (ECU) | Potency (FAB9) | Potency (N140) | Potency (TAB109)

C[C@@H]1CCN(C(=O)[C@H](CCCNC(=N)N)NS(=O)(=O)c2cccc3c2NC[C@H](C)C3)[C@@H](C(=O)O)C1
inactive: Potency [1] | activity, negative = inhibition ([2]; parasite line A) 3.79% | activity, negative = inhibition ([2]; parasite line B) 10.6% | Potency (AA1029) | Potency (AS120) | Potency (ATS189) | Potency (CP185) | Potency (CP211) | Potency (CP217) | Potency (CP238) | Potency (CP252) | Potency (CP262) | Potency (CP265) | Potency (CP269) | Potency (CP286) | Potency (CP329) | Potency (DFO2036) | Potency (ECU) | Potency (FAB9) | Potency (N140) | Potency (TAB109)

Nc1nc(/C(=C/CC(=O)O)C(=O)NC2C(=O)N3C(C(=O)O)=CCSC23)cs1 (configuration not stated)
inactive: Potency [1] | activity, negative = inhibition ([2]; parasite line A) -3.7% | activity, negative = inhibition ([2]; parasite line B) 3.34% | Potency (AA1029) | Potency (AS120) | Potency (ATS189) | Potency (CP185) | Potency (CP211) | Potency (CP217) | Potency (CP238) | Potency (CP252) | Potency (CP262) | Potency (CP265) | Potency (CP269) | Potency (CP286) | Potency (CP329) | Potency (DFO2036) | Potency (ECU) | Potency (FAB9) | Potency (N140) | Potency (TAB109)

C=C[C@@]1(C)C[C@H](OC(=O)CSC(C)(C)CNC(=O)[C@@H](N)C(C)C)[C@@]2(C)C(C)CC[C@@]3(CCC(=O)[C@@H]32)[C@H](C)[C@H]1O (some centres not stated)
inactive: Potency [1]
active: Potency ([2]; parasite line A) 3160 nM | Potency ([2]; parasite line B) 1410 nM | Potency (AA1029) 1580 nM | Potency (AS120) 3550 nM | Potency (ATS189) 11200 nM | Potency (CP185) 1410 nM | Potency (CP211) 675 nM | Potency (CP217) 5620 nM | Potency (CP238) 5010 nM | Potency (CP252) 1260 nM | Potency (CP262) 239 nM | Potency (CP269) 1070 nM | Potency (CP286) 447 nM | Potency (CP329) 601 nM | Potency (DFO2036) 631 nM | Potency (ECU) 4470 nM | Potency (N140) 1410 nM | Potency (TAB109) 891 nM

CC(=O)N1CC(O)CC1C(=O)O (configuration not stated)
inactive: Potency [1] | activity, negative = inhibition ([2]; parasite line A) -10.1% | activity, negative = inhibition ([2]; parasite line B) -6.82% | Potency (AA1029) | Potency (AS120) | Potency (ATS189) | Potency (CP185) | Potency (CP211) | Potency (CP217) | Potency (CP238) | Potency (CP252) | Potency (CP262) | Potency (CP265) | Potency (CP269) | Potency (CP286) | Potency (CP329) | Potency (DFO2036) | Potency (ECU) | Potency (FAB9) | Potency (N140) | Potency (TAB109)

COc1ccc2cc1Oc1cc3c(cc1OC)CC[N+](C)(C)C3Cc1ccc(cc1)Oc1c(OC)c(OC)cc3c1C(C2)[N+](C)(C)CC3 (configuration not stated)
inactive: Potency [1] | activity, negative = inhibition ([2]; parasite line A) 13.3% | activity, negative = inhibition ([2]; parasite line B) 0.155% | Potency (AA1029) | Potency (AS120) | Potency (ATS189) | Potency (CP185) | Potency (CP211) | Potency (CP217) | Potency (CP238) | Potency (CP252) | Potency (CP262) | Potency (CP265) | Potency (CP269) | Potency (CP286) | Potency (CP329) | Potency (DFO2036) | Potency (ECU) | Potency (FAB9) | Potency (N140) | Potency (TAB109)

O=C(O)c1ccc(N[C@@H]2OC[C@@H](O)[C@@H](O)[C@@H]2O)cc1
inactive: Potency [1] | activity, negative = inhibition ([2]; parasite line A) 8.43% | activity, negative = inhibition ([2]; parasite line B) 9.05% | Potency (AA1029) | Potency (AS120) | Potency (ATS189) | Potency (CP185) | Potency (CP211) | Potency (CP217) | Potency (CP238) | Potency (CP252) | Potency (CP262) | Potency (CP265) | Potency (CP269) | Potency (CP286) | Potency (CP329) | Potency (DFO2036) | Potency (ECU) | Potency (FAB9) | Potency (N140) | Potency (TAB109)

CO/N=C(/C(=O)N[C@@H]1C(=O)N2C(C(=O)O)=C(CSc3cnns3)CS[C@H]12)c1csc(N)n1
inactive: Potency [1] | activity, negative = inhibition ([2]; parasite line A) 8.36% | activity, negative = inhibition ([2]; parasite line B) 11.8% | Potency (AA1029) | Potency (AS120) | Potency (ATS189) | Potency (CP185) | Potency (CP211) | Potency (CP217) | Potency (CP238) | Potency (CP252) | Potency (CP262) | Potency (CP265) | Potency (CP269) | Potency (CP286) | Potency (CP329) | Potency (DFO2036) | Potency (ECU) | Potency (FAB9) | Potency (N140)

Nc1ncn(C2C[C@H](O)[C@@H](CO)O2)c(=O)n1 (some centres not stated)
inactive: Potency [1] | activity, negative = inhibition ([2]; parasite line A) 2.14% | activity, negative = inhibition ([2]; parasite line B) -13.9% | Potency (AA1029) | Potency (AS120) | Potency (ATS189) | Potency (CP185) | Potency (CP211) | Potency (CP217) | Potency (CP238) | Potency (CP252) | Potency (CP262) | Potency (CP265) | Potency (CP269) | Potency (CP286) | Potency (CP329) | Potency (DFO2036) | Potency (ECU) | Potency (FAB9) | Potency (N140) | Potency (TAB109)

C=C1NC(=O)c2cc(CN(C)c3ccc(C(=O)N[C@@H](CCC(=O)O)C(=O)O)s3)ccc2N1
inactive: Potency [1] | activity, negative = inhibition ([2]; parasite line A) 2.89% | activity, negative = inhibition ([2]; parasite line B) 4.82% | Potency (AA1029) | Potency (AS120) | Potency (ATS189) | Potency (CP185) | Potency (CP211) | Potency (CP217) | Potency (CP238) | Potency (CP252) | Potency (CP262) | Potency (CP265) | Potency (CP269) | Potency (CP286) | Potency (CP329) | Potency (DFO2036) | Potency (ECU) | Potency (FAB9) | Potency (N140) | Potency (TAB109)

Reference: PubChem BioAssay (NCATS)
